# Experimental data as given in PubChem BioAssay (NCI).
# The panel holds about 83,000 compounds, 20% with a hit somewhere; the sample as a whole holds those more often.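 Interpretation: 100, growth as untreated; towards 0, rising growth inhibition; 0, no net growth; 0 to -100, cell death. Compounds scoring below 10 were considered active.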 Active and inactive are the calls of the source.
# System: MDA-MB-231 breast
# Test: NCI-60 one-dose screen, 48 h (100 = growth as untreated, 0 = no growth, -100 = all killed)
# Details: 10 µM unless noted
row,Structure (SMILES),growth
1,C=CCC(=O)N[C@H](/C=C/C(=O)O)Cc1ccc(-c2cc(Cl)cc(Cl)c2)cc1,97.9% (inactive)
2,CCN1CCN(c2cc(C)nc(N(CCCNc3ccnc4cc(Cl)ccc34)Cc3cccs3)n2)CC1,-20% (active)
3,COC(=O)CCCNc1c(-c2c(O)c(O)cc3c(O)c(-c4c(C)cc5c(-c6nc7ccccn7c6NCCCC(=O)OC)c(O)c(O)cc5c4O)c(C)cc23)nc2ccccn12,56.1% (inactive)
4,Cn1ncc(Cl)c1-c1cc(C(=O)N[C@H](CN)Cc2ccc(F)c(F)c2)oc1Cl,-43.8% (active)
5,O=c1[nH]c(N2CCOCC2)nc2scc(-c3ccccc3)c12,108% (inactive)
6,Cc1cc2c(-c3nc4ccccn4c3NC3CCCCC3)c(O)c(O)cc2c(O)c1-c1c(C)cc2c(-c3nc4ccccn4c3NC3CCCCC3)c(O)c(O)cc2c1O,26.5% (inactive)
7,CC(C)C1CCC(C)C(C2(C#N)C(N)=NC(N)=C2C#N)C1=O (centres undefined),95.8% (inactive)
8,Cc1cc(N2CCCC2)nc(N(CCCNc2ccnc3cc(Cl)ccc23)Cc2ccc3c(c2)OCO3)n1,4.2% (active)
9,[2H]C1([2H])[C@H](C)O[C@H](C)C([2H])([2H])N1c1ccc(NC(=O)c2cccc(-c3ccc(OC(F)(F)F)cc3)c2C)cn1,74.9% (inactive)
10,Cc1cc2c(-c3nc4ccccn4c3NC34CC5CC(CC(C5)C3)C4)c(O)c(O)cc2c(O)c1-c1c(C)cc2c(-c3nc4ccccn4c3NC34CC5CC(CC(C5)C3)C4)c(O)c(O)cc2c1O,21.9% (inactive)
11,CC[C@H](Nc1ncnc2nc[nH]c12)c1nc2cccc(F)c2c(=O)n1-c1ccccc1,89.1% (inactive)
12,COC(=O)C1=C(C(=O)OC)C23C=C(C)C1C2=C(C)C1(CC1)[C@@](C)(O)C3=O (some centres undefined),9.08% (active)
13,c1ccc2c(c1)CCN(NCCN1CCCC1)C2,87% (inactive)
14,Cc1cc(N(CCNc2ccnc3cc(Cl)ccc23)Cc2cccs2)nc(Cl)n1,-35.7% (active)
15,COc1cc(-c2nc(C(=O)Nc3ccc(C)cc3)nn2-c2ccc(F)c(F)c2)cc(OC)c1OC,96.1% (inactive)
16,O=C(Cn1c(=O)ccn(CCCCCCCCOc2ccc(Br)cc2)c1=O)Nc1ccc(Oc2ccc(Cl)cc2)cc1,66.6% (inactive)
17,Cc1ccc(-c2cc3c(SCC(=O)Nc4cc(C(F)(F)F)ccc4Cl)nccn3n2)cc1,13.4% (inactive)
18,CCCc1cc2cc(-n3nc(C)c4c3CC(C)(C)CC4=O)cc(NC3CCC(O)CC3)c2c(=O)[nH]1 (centres undefined),-0.14% (active)
19,COc1ccc(C(=O)c2cc(OC)c(OC)c(OC)c2)cc1/C=C/C(=O)c1ccc(F)cc1,68.4% (inactive)
20,CC(C)=CCc1cc2c(cc1O)C1=C(C(=O)C3=C(C1=O)S(=O)(=O)CCN3)C(C=C(C)C)O2 (centres undefined),1.47% (active)

row,Structure (SMILES),growth
1,CN1CCN(c2nc(NCCNc3ccnc4cc(Cl)ccc34)c3ccccc3n2)CC1,-10.8% (active)
2,COc1ccc(CCCc2c3[n+](cc4c(OC)c(OC)ccc24)CCc2cc4c(cc2-3)OCO4)cc1,84.6% (inactive)
3,N#Cc1cc2[nH]c3ccc(OC(F)(F)F)cc3c2oc1=O,84.6% (inactive)
4,CCN1CCN(CCCN(C[C@H]2Cc3ccccc3CN2)[C@H]2CCCc3cccnc32)CC1,77.4% (inactive)
5,Clc1ccc2c(NCCCNCc3ccc4c(c3)OCO4)ccnc2c1,12.9% (inactive)
6,Cc1cc(N2CCOCC2)nc(N(CCNc2ccnc3cc(Cl)ccc23)Cc2cccs2)n1,-0.994% (active)
7,CCN1CCN(c2cc(C)nc(N(CCCNc3ccnc4cc(Cl)ccc34)Cc3ccc4c(c3)OCO4)n2)CC1,-29.5% (active)
8,COc1cc(-c2cc(-c3ccc(Nc4ccnc5cc(Cl)ccc45)cc3)nc(N3CCOCC3)n2)cc(OC)c1OC,-15.4% (active)
9,COC(=O)C1CCc2sc3ncnc(Nc4cn[nH]c4C(=O)Nc4ccc(CN5CCN(C)CC5)cc4)c3c21 (centres undefined),-0.275% (active)
10,CO/C=C/C(=O)c1cc2cnc3c(=N)cc(NC(=O)C(C)C)c([nH]1)c23,-31% (active)
11,CCN1CCN(c2nc(C)cc(N(CCNc3ccnc4cc(Cl)ccc34)Cc3ccc4c(c3)OCO4)n2)CC1,-0.846% (active)
12,N#CC(C#N)=NO,108% (inactive)
13,C=CC(=O)N(C)[C@H]1C[C@H]2OC(C)(C1OC)n1c3ccccc3c3c4c(c5c6ccccc6n2c5c31)C(=O)NC4 (some centres undefined),7.42% (active)
14,Cc1ccc(NC(=O)NC(=O)CSc2nc3ccccc3nc2C)cc1,73.1% (inactive)
15,C=CCn1c(=O)c2cnc(Nc3ccc(N4CCN(C)CC4)cc3)nc2n1-c1cccc(C(C)(C)O)n1,9.62% (active)
16,Clc1ccc2c(NCCNc3nc(N4CCCC4)nc4ccccc34)ccnc2c1,-60.7% (active)
17,Clc1ccc(/C=C/c2cc(N3CCOCC3)c3cc(Cl)c(Cl)cc3n2)cc1,59.3% (inactive)
18,Nc1ncnc2c1ccn2-c1cccc(NC(=O)c2ccc(N3CCOCC3)c(C(F)(F)F)c2)c1,46.6% (inactive)
19,CC12O[C@H](C[C@@H](OC(=O)CCC(=O)O)[C@H]1O)n1c3ccccc3c3c4c(c5c6ccccc6n2c5c31)C(=O)NC4=O,64.3% (inactive)
